Laboratory results published in PubChem BioAssay AID1645857 (Buhrlage Lab, Dana-Farber Cancer Institute and Novartis …, 2021).
Out of some 47,000 compounds screened, about 1,400 (3%) were called active. For the sample, actives were picked, then their nearest neighbours and some compounds at random. Values without a mark were called inactive. No stated cut-off is given here; in the data, active means inhibition above about 30%; inactive means the rest.

These compounds were tested against Ubiquitin carboxyl-terminal hydrolase 28 (Homo sapiens) (UniProt Q96RU2) (assay: blocks human USP28 ubiquitin-rhodamine cleavage (AID 1645857)). Settings: purified USP28, Ub-rhodamine cleavage fluorescence, 30 min; at 25 µM; active compounds read high.
Sequence of Ubiquitin carboxyl-terminal hydrolase 28 (Homo sapiens) (Q96RU2 whole entry, looked up): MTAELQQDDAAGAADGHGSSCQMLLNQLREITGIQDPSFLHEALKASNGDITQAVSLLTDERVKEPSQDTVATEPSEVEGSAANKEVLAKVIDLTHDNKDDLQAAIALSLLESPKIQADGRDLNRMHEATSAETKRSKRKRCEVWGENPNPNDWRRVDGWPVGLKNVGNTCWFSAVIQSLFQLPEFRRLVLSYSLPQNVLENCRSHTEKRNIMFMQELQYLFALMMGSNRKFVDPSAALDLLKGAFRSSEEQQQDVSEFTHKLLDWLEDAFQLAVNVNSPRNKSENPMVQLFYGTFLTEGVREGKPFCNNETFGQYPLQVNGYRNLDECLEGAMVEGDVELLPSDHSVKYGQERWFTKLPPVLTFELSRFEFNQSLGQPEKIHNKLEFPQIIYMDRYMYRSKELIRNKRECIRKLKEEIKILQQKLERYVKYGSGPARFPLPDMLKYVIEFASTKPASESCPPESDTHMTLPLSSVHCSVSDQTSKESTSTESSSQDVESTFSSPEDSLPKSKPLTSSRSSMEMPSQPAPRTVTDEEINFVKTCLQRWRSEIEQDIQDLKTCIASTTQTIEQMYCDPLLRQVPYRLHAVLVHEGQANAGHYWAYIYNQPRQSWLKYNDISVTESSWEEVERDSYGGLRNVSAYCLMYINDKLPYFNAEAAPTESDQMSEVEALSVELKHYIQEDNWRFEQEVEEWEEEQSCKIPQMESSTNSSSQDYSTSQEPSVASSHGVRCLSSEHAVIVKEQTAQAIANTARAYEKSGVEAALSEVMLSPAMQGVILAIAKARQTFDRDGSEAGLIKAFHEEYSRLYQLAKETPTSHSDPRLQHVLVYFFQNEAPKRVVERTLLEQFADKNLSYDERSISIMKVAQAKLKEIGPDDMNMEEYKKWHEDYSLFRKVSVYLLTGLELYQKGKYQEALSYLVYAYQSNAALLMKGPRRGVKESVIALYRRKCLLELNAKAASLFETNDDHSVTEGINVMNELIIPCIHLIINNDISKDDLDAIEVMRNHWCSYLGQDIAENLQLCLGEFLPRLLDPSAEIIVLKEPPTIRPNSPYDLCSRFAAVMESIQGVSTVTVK

SMILES	inhibition
O=C(COc1ccccc1)N1CCc2[nH]nc(-c3ccccc3)c2C1	5.14%
Cc1ccc(C)c(CSc2nc(-c3ccco3)nc3c2c(=O)n(C)c(=O)n3C)c1	-10.3%
CC1(C(=O)NC2CCCCCC2)Cn2c(nc3ccccc32)C(=O)N1CCc1ccccc1 (stereo unspecified)	-1.29%
COc1ccccc1NC(=O)C1=C(C)Nc2ncnn2C1c1ccc(C)o1 (stereo unspecified)	1.41%
N#Cc1cccc(CSc2ncnc(N)n2)c1	39.9% (active)
O=C(Nc1cccc(S(=O)(=O)N2CCCCCC2)c1)c1ccc(N2CCOCC2)c([N+](=O)[O-])c1	35.6% (active)
COc1cccc(C2c3[nH]c4ccccc4c3C[C@@H]3C(=O)N(CCCn4ccnc4)CC(=O)N23)c1 (stereo partly specified)	-0.857%
CCN1C[C@H]2C3(CCN(S(=O)(=O)c4ccccc4)CC3)CC[C@@]2(C(=O)NC)C1	0.022%
CCCCNC(=O)Cc1csc(COc2ccc(C)cc2)n1	2.41%
O=S(=O)(c1ccc(Cl)cc1)N1CCc2nc[nH]c2C1	-11.8%
O=C(c1ccc(N2CCCC2)nn1)N1CCN(c2ccccn2)CC1	2.13%
O=C(NCCc1ccc(O)cc1)c1cc(Br)ccc1-n1cnnn1	8.86%
Cc1ccc(NC(=O)CSc2nnc(-c3cnccn3)n2Cc2ccco2)cc1C	-1.17%
O=C1COC2(CCN(c3ncccn3)CC2)CN1Cc1cccc(F)c1	-14.6%
CCCCc1nc2sc3c(SCC(=O)NCc4ccccc4)ncnc3c2c2c1CCC2	54.5% (active)
NCCCC(=O)N1CCC2(CC1)C(=O)NCN2C(=O)Cc1ccccc1	-0.0141%
COc1ccc(CNC(=O)c2[nH]nc3c2CCc2ccccc2-3)cc1	30.6% (active)
COc1ccccc1CCNC(=O)CCc1c(C)c2ccc(O)c(C)c2oc1=O	2.41%
Cc1nc(-c2cccc(S(=O)(=O)NCc3ccc(Cl)cc3)c2)no1	15.5%
COc1ccc(NC(=O)CCC(=O)c2ccc3c(c2)OCCO3)cc1S(=O)(=O)Nc1ccc(Cl)cc1	16.3%
O=C(c1ccccc1F)N1CCCC1c1nccnc1-c1ncc[nH]1 (stereo unspecified)	8.72%
COc1cccc(-c2noc(CN3CCCC3c3cc(OC)ccc3OC)n2)c1 (stereo unspecified)	-19.5%

SMILES	inhibition
CCn1cc(C(=O)OCC(=O)Nc2cc(F)ccc2F)c(=O)c2ccc(C)nc21	-0.0765%
Nn1c(SCC(=O)Nc2ccccc2F)nnc1-c1n[nH]c2c1CCC2	-7.92%
Cc1c(-c2noc(-c3cccc(N(C)C)c3)n2)nnn1Cc1cccc(F)c1	-4.14%
CN1C(=O)[C@H](Cc2ccccc2)N(C)C(=O)[C@@H]2[C@H]1CCN2C(=O)Nc1cccc(C#N)c1	-9.42%
COCCN1C(=O)CCc2cc(NS(=O)(=O)c3cc(C)cc(C)c3)ccc21	-19.5%
Cn1cc(CCNC(=O)Nc2cc(F)ccc2F)c2cccnc21	44.1% (active)
Cn1nc(C2CCN(Cc3ccc4c(c3)CC(C)(C)O4)CC2)c2nccnc21	-6.5%
CC1CCC/C=C/C=C/C(=O)CC(O)C/C=C\C=C\C(O)C/C=C/C=C\C(=O)O1 (stereo unspecified)	2.22%
COc1cccc(NC(=O)C(C#N)C(=O)C2CC2c2cccc(C)c2)c1 (stereo unspecified)	26.5%
O=C(NCc1ccccc1)c1noc2c1CCc1sccc1-2	0.0745%
Cc1cccc(C)c1NC(=O)c1nnn(-c2ccc3noc(-c4ccccc4)c3c2)c1C	8.24%
COC(=O)COc1cccc2c(=O)n(CC(=O)N3CCc4ccccc43)ccc12	36% (active)
Cc1ccc(Cl)cc1NC(=O)N1CCc2nc(N3CCCCC3)ncc2C1	-54.3%
Cc1cc(C(F)(F)F)n2nc(C3CCN(C(=O)c4cc5ccccc5s4)C3)cc2n1 (stereo unspecified)	17.6%
CS(=O)(=O)c1ccc(Oc2ncc(-c3cccs3)cn2)cc1	3.89%
N#Cc1ccccc1Cn1c(=O)n(CCCC(=O)NCc2ccc(F)cc2)c(=O)c2ccccc21	8.1%
O=C(Nc1ccc2c(c1)OCO2)N1CCCCCC1	-1.57%
Cc1ccccc1NC(=O)c1ccc(-c2nc3cccnc3n(C3CCCC3)c2=O)cc1	-11.7%
CCc1nc(SCC(=O)Nc2cccc3ccccc23)c2oc3ccccc3c2n1	2.85%
Cc1cc(F)ccc1NC(=O)Cc1n[nH]c(Cc2ccccc2)n1	-17.7%
CC(C)=CCc1cc(O)ccc1O	-0.0939%
C#CCOc1ccc(CN2CCc3nc(-c4cccnc4)[nH]c(=O)c3C2)cc1OC	-1.43%

SMILES	inhibition
CC1CCCCN1CC(=O)N1CCc2cc(S(N)(=O)=O)ccc21 (stereo unspecified)	-35.3%
CN(c1ccccc1)c1nc(=O)n(CC(=O)Nc2ccc3c(c2)OCCO3)c2ccccc12	41.9% (active)
CC(C)=CCC(O)C1=CC(=O)c2c(O)ccc(O)c2C1=O (stereo unspecified)	93.4% (active)
CC(C)CN1[C@H]2CCN(C(=O)c3cnccn3)CC[C@@H]2Oc2ccccc2S1(=O)=O	-3.97%
c1ccc(-c2ccc(NCc3ccc4c(c3)OCO4)nn2)cc1	61.2% (active)
O=S(=O)(Nc1ccc(Cc2ccncc2)cc1)c1ccc2c(c1)OCCO2	9.83%
CC(=O)Nc1cccnc1-c1ccc(C(=O)Nc2ccc(C)c(C)c2)cc1	37.1% (active)
Cc1ccc(C)c(NC(=O)c2cn(C)cc3c(=O)n(-c4ccccc4)nc2-3)c1	2.87%
CC1CCCCN1Cc1nc2c([nH]1)c(=O)n(C)c(=O)n2C (stereo unspecified)	-0.186%
COc1ccc(C(=O)N2CCc3cc4ccccc4nc32)cc1OC	-5.16%
Cc1oc(-c2cccc(Cl)c2)nc1Cn1c(=O)n(C(C)C)c(=O)c2ccccc21	-19%
CCOc1ccccc1-c1nc(-c2nnn(Cc3ccccc3)c2C)no1	41.4% (active)
CC(C)Cc1nc2sc3c(NCc4ccco4)ncnc3c2c2c1CCC2	21.3%
CCc1nc2ccc(C(=O)Nc3nc(-c4ccc5c(c4)CCN5C(=O)c4ccc(C)cc4)c(C)s3)cc2nc1CC	-7.6%
N#Cc1ccc(NC(=O)Nc2cccn(Cc3ccccc3F)c2=O)cc1	86.6% (active)
Cn1ccc(NC(=O)CN2[C@H](Cc3ccccc3)C[C@]3(C)NC(=O)CCC[C@H]23)n1	-3.27%
CN1CCN(c2ncc3c(=O)n(CC4CCCO4)ccc3n2)CC1 (stereo unspecified)	-10.1%
c1cc(CNCc2ccc3c(c2)OCO3)ccn1	-2.19%
Cc1ccc(NC(=O)Cc2nc(-c3ccccc3)n[nH]2)cc1	-4.45%
Cc1cc(C(=O)CSc2nnc(-c3ccc(F)cc3)n2C)c(C)n1C	-21.9%
Cc1nc(C2CCCN(C(=O)c3cccnc3N)C2)nc2c1CC(=O)N2Cc1ccccc1 (stereo unspecified)	-6.04%
COc1cccc(-c2cc(C(=O)N3CCN(c4ccc(N5CCOCC5)nn4)CC3)[nH]n2)c1	69.8% (active)
